Where “and” joins values, the source holds several entries; their conditions need not be identical. Equal entries are not always repeated. Calls of active or inactive are those of the source. Calls follow the shape of the dose curve; as a rule, active = well fitted activation curve with a large enough effect in the repeat runs; inconclusive = weak or mixed curves; inactive = flat fitted curve, though single readings scatter.
These compounds were tested against KiSS-1 receptor (Homo sapiens) (UniProt Q969F8) (assay: Human kisspeptin (KISS1R) small molecule agonists, calcium flux assay in KISS1R-HEK293 cells (AID 1920064)). Conditions: KISS1R-HEK293, calcium flux fluorescence, agonist; series mostly up to 76.8 µM; activation: at the top concentration.
From the text: National Center for Advancing Translational Sciences [NCATS]
Division of Preclinical Innovation [DPI]
U.S. Environmental Protection Agency [EPA]
National Institutes of Environmental Health Sciences [NIEHS]
National Toxicology Program [NTP]
U.S. Food and Drug Administration [FDA]
Kisspeptin and its receptor KISS1R play key roles in mammalian reproduction due to their involvement in the onset of puberty and control of the hypothalamic-pituitary-gonadal axis such as regulates GnRH release from the hypothalamus. The kisspeptin/KISS1R system also plays a direct role in peripheral organs (including the ovary, testis, uterus, and placenta) and is implicated in reproductive diseases such as miscarriage and polycystic ovary syndrome (PCOS). Abnormal KISS1R activity is associated with abnormal puberty, infertility, endometriosis, and hormone-dependent tumors. The KISS1 receptor (KISS1R, also called GPR54), a G-protein-coupled receptor (GPCR), acts (through phospholipase C) to increase intracellular inositol trisphosphate and then release intracellular calcium stores. Cell-based KISS1R-HEK293 assay is using HEK293 cells that have been genetically engineered to express the human KISS1R, which activity can be measured by calcium signaling. A compound/drug can activate (agonist) KISS1R that can be monitored by levels of intracellular calcium.
KISS1R-HEK293 cells developed by Codex Corp contain human KISS1R gene, which was stably integrated into HEK 293 cells. The compound activation can be detected by fluorescence intensity via calcium flux assay. This cell line has been used to screen the Tox21 10K compound library to identify agonists of KISS1R.
KISS1R-Hek293 cells were dispensed at 1500 cells/4uL/well in 1536-well black wall/clear bottom plates using a multidrop dispenser. After the assay plates were incubated at a 37 C/5% CO2 incubator for 18 hours, 4 microL of Calcium Dye Solution was added to each well. The plates were incubated at 37 C for 1 hour. And then 23 nL of compounds dissolved in DMSO, positive controls, or DMSO only was transferred to the assay plate by a pin tool station. The fluorescence intensity in the plates was measured using FDSS 7000EX kinetic plate reader with a filter set of Ex/Em=480/540 for 3 min at 1 sec intervals. Each test compound was measured at 15 concentrations and in triplicates.
% is scaled to controls: 0 for no effect and ±100 for the full control effect; potency is read from the fitted curve at half-maximal effect.

KiSS-1 receptor (Homo sapiens), sequence (Q969F8 whole entry, looked up): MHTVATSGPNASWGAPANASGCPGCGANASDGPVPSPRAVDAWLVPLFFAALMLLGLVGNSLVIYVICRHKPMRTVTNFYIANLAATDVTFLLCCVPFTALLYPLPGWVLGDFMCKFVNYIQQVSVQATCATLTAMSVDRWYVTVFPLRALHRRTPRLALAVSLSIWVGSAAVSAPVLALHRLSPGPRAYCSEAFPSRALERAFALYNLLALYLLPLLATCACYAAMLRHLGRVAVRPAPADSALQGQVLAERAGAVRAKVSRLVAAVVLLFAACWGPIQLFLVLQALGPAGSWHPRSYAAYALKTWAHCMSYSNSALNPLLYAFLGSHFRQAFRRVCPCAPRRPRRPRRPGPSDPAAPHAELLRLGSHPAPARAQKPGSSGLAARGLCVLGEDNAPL

Compound | activation | Potency
Cc1cccc2cccnc12 | -2.31% (inactive) | –
Cc1ccc(S(N)(=O)=O)cc1 | – | inactive
CC(=O)CC(=O)Nc1ccc2[nH]c(=O)[nH]c2c1 | 0.699% (inactive) | –
OC[C@H]1O[C@@](CO)(O[C@H]2O[C@H](CO)[C@@H](O)[C@H](O)[C@H]2O)[C@@H](O)[C@@H]1O | – | inactive
Cc1ccccc1N=O | -0.267% (inactive) | –
CCOC(/C=C(\C)CCC=C(C)C)OCC | 1.55% (inactive) | –
CC(C)NCC(O)COc1cccc2ccccc12 (stereo not given) | – | inactive
c1coc(CNc2ncnc3nc[nH]c23)c1 | -2.7% (inactive) | –
CCCCCCCC/C=C\CCCCCCCC(=O)OCCCC | 1.04% [at 15.8 µM] (inactive) | –
O=C[C@H](O)[C@@H](O)[C@H](O)[C@H](O)CO | 0.66% (inactive) | –
O=C1OC2(c3ccccc31)c1cc(Br)c(O)c(Br)c1Oc1c2cc(Br)c(O)c1Br | – | 39.5 µM (active) and 44.9 µM (active) and 23.9 µM (active)
Oc1c(Cl)ccc(Cl)c1Cl | – | inactive
c1cc(C(c2ccc(OCC3CO3)cc2)C(c2ccc(OCC3CO3)cc2)c2ccc(OCC3CO3)cc2)ccc1OCC1CO1 (stereo not given) | – | inactive
CC(=O)[C@@]1(O)CC[C@H]2[C@@H]3CCC4=CC(=O)CC[C@]4(C)[C@H]3CC[C@@]21C | – | inactive
CC(=O)OCCc1ccccc1 | -0.0937% (inactive) | –
Cc1cc(N)n(-c2ccccc2)n1 | 2.06% (inactive) | –
Cc1ncsc1CCO | 1.94% (inactive) | –
CCOCCOCC | 0.929% (inactive) | –
CC(O)Cn1cnc2c1c(=O)n(C)c(=O)n2C (stereo not given) | 0.992% [at 35.3 µM] (inactive) | –
CCOC(=O)c1ccc(C)cc1 | 0.834% (inactive) | –

Compound | activation | Potency
Oc1ccc(O)c2c(O)cccc12 | -0.664% (inactive) | –
Cc1cnccn1 | 0.0072% (inactive) | –
CCOc1c(N2CCOCC2)cnn(C)c1=O | -0.115% [at 35.3 µM] (inactive) | –
CC(=O)OCCN(CCOC(C)=O)c1ccc(N=Nc2ccc([N+](=O)[O-])cc2C#N)cc1 | -1.77% (inactive) | –
COC(=O)c1ccccc1C(=O)c1ccc(OCCN2CCCCC2)cc1 | -0.488% [at 35.3 µM] (inactive) | –
OCCc1ccccn1 | -1.09% (inactive) | –
CCCCCCCCCCCCCCCC(=O)OC | -2.17% [at 15.8 µM] (inactive) | –
CCCCCCOC(=O)CC | 15.7% (inactive) | –
Cc1cc(OCCOCC[N+](C)(C)Cc2ccccc2)ccc1C(C)(C)CC(C)(C)C | – | inactive
Nc1c(Br)cc([N+](=O)[O-])cc1Br | 1.23% (inactive) | –
NC[C@H]1O[C@H](O[C@H]2[C@H](O)[C@@H](O[C@H]3O[C@H](CO)[C@@H](O)[C@H](N)[C@H]3O)[C@H](N)C[C@@H]2N)[C@H](N)[C@@H](O)[C@@H]1O | -0.341% [at 15.8 µM] (inactive) | –
CC(C)(O)C#CC(C)(C)O | -0.331% (inactive) | –
C=CCCCCCCCCO | -3.51% (inactive) | –
Cc1ccc(C(=O)c2cc(O)c(O)c([N+](=O)[O-])c2)cc1 | – | inactive
CC(C)CC(C)(O)C#CC(C)(O)CC(C)C (stereo not given) | – | inactive
OC[C@H]1O[C@@H]2O[C@H]3[C@H](O)[C@@H](O)[C@@H](O[C@H]4[C@H](O)[C@@H](O)[C@@H](O[C@H]5[C@H](O)[C@@H](O)[C@@H](O[C@H]6[C@H](O)[C@@H](O)[C@@H](O[C@H]7[C@H](O)[C@@H](O)[C@@H](O[C@H]1[C@H](O)[C@H]2O)O[C@@H]7CO)O[C@@H]6CO)O[C@@H]5CO)O[C@@H]4CO)O[C@@H]3CO | – | inactive
N[C@H]1C(O)O[C@H](CO)[C@@H](O)[C@@H]1O (stereo not given in full) | 7.76% [at 35.3 µM] (inactive) | –
Cc1ccc(S(=O)(=O)NC(=O)NC2CCCC2)cc1 | -0.235% [at 35.3 µM] (inactive) | –
CC(CO)c1ccccc1 (stereo not given) | -2.53% (inactive) | –
NCCCN1CCN(CCCN)CC1 | -2.43% (inactive) | –
